HT1080 IDH1KD tx – qHTS for induction of synthetic lethality in tumor cells producing 2HG: qHTS for the HT-1080-IDH1KD cell line; HT-1080 IDH1 knockdown viability, ATP luminescence, 48 h; Potency, µM (highest dose often 46.1 µM), without a hit: at the highest dose activity, negative = toxicity, most hits filed as cytotoxic; actives 2% (n = 360,000);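 also: potency is read from the fitted curve at half-maximal effect; 0% = DMSO wells and -100% = cell-free medium wells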
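Viability of IDH1-knockdown HT-1080 fibrosarcoma cells was assessed by CellTiter-Glo after 48 h at 37 °C with titrated compound; concentration-effect curves were classified by fit quality and response size.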
TDP1 cell noCPT – qHTS for Inhibitors of human tyrosyl-DNA phosphodiesterase 1 (TDP1): qHTS in cells in absence of CPT. DT40 Tdp1-/- hTDP1 cells, no CPT, ATP luminescence, 48 h. Potency, µM (series often up to 46.2 µM), without a hit: at the highest dose activity change, negative = growth inhibition, usual class: inhibitors. actives 15% (n = 420,000); also: potency is read from the fitted curve at half-maximal effect; nearly all actives have a fitted effect of over 55% in size
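Growth of hTDP1-complemented DT40 Tdp1-knockout cells is measured by ATP luminescence after at least 48 hr compound exposure at 37 °C, with DMSO substituting for the 20 nM CPT used in the parallel screen.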
TDP1 cell CPT – qHTS for Inhibitors of human tyrosyl-DNA phosphodiesterase 1 (TDP1): qHTS in cells in presence of CPT | chicken DT40 Tdp1-/-;hTDP1 cells + 20 nM CPT, ATP luminescence, 48 h | Potency, µM (series often up to 46.2 µM), without a hit: at the top dose activity change, negative = growth inhibition, actives largely listed as inhibitors | AID 686979, 2013 | actives 12% (n = 420,000); also: potency is read from the fitted curve at half-maximal effect; nearly all actives have a fitted effect of over 55% in size
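Chicken DT40 Tdp1-/- cells stably complemented with human TDP1 were seeded at 400 cells/well in medium containing 20 nM camptothecin, exposed to pin-transferred compounds, and grown at 37 °C for at least 48 hr. Viability was read as ATP luminescence.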
HT1080NT lethal – qHTS for induction of synthetic lethality in tumor cells producing 2HG: qHTS for the HT-1080-NT fibrosarcoma cell line; HT-1080-NT fibrosarcoma viability, CellTiter-Glo ATP luminescence, 48 h; Potency, µM (top dose mostly 46.1 µM), for the others: at the top dose activity, negative = less viability, usual class: cytotoxic; actives 1.6% (n = 360,000); AID 686970, 2013;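 also: NT is the 2HG producing partner of a matched IDH1 knockdown line; potency is read from the fitted curve at half-maximal effect; 0% = DMSO-treated cells and -100% = media-only wells without cells; nearly all actives have a fitted effect of over 55% in size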
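Compounds were tested in concentration-response format on HT-1080-NT cells for 48 hours at 37 degrees C. Cell viability came from CellTiter-Glo luminescence; curves were classified by r2, response magnitude and activity.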
IL-1B inflam inh – qHTS for Inhibitors of Inflammasome Signaling: IL-1-beta AlphaLISA Primary Screen; activity change, % at 57.5 µM; THP-1 LPS/ATP IL-1B secretion, AlphaLISA, 16 h; hits give low values; actives 4.7% (n = 360,000); in the data active = activity change below about -50%; inconclusive = mostly about -30% to -49%
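Secreted IL-1B measured by AlphaLISA bead assay after 16 h compound exposure of THP-1 cells; compounds (final up to 57.5 uM) added 1 h before LPS (250 ng/mL) and ATP (1.25 mM) stimulation; lower signal means less secretion.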
* = called active by the depositor; ? = inconclusive; nt = not tested or not shown; ! = a repeat was not active; [ ] = remark or other dose. Rows were chosen to be rich in hits. Some 19% of all compounds tested hit in one or more screens of this group. Unless noted, calls follow the shape of the dose curve; as a rule, active = well fitted curve in the direction sought with a large enough effect; inconclusive = small, poorly fitted or top-dose-only effect, or another doubt; inactive = no such curve, though single readings can be large; an effect the other way counts as inactive or inconclusive. Unless noted, % is scaled to controls: 0 for no effect and ±100 for the full control effect.

SMILES	HT1080 IDH1KD tx	TDP1 cell noCPT	TDP1 cell CPT	HT1080NT lethal	IL-1B inflam inh
O=c1c(-c2ccccc2)nc2ccccc2n1C(c1ccccn1)c1nc2ccccc2[nH]1 (stereo unspecified)	-12%	9.2µM*	?	-28%	-2
CC(CNC(=O)CN1C(=O)COc2ccc(S(=O)(=O)N3CCCCC3)cc21)c1ccccc1 (stereo unspecified)	-13%	-17%	?	-9%	-22
CC(=O)Nc1cc(-c2cccc(C(=O)NCCN(C)C)c2)cn2c(-c3cccc(C(F)(F)F)c3)cnc12	21µM*	?	?	18µM*	0
O=C(NCc1cccc(C(F)(F)F)c1)C1CC(c2c(Cl)cccc2Cl)=NO1 (stereo unspecified)	?	16µM*	16µM*	?	15
COc1cc(C(=O)N/N=C/c2ccc(OC(=O)c3ccccc3Cl)cc2)ccc1O	-6%	?	-21%	0%	-72*
CCc1ccc(O)c(CNCCNCc2cc(CC)ccc2O)c1	-17%	16µM*	23µM*	-30%	52
CC(NC(=O)C(=O)N/N=C\c1cccc([N+](=O)[O-])c1)c1ccccc1 (stereo unspecified)	-6%	-8%	4%	-6%	32
CCNC(=O)Cc1ccc(NC(=O)N2CCCCc3ccccc32)cc1	nt	-11%	-14%	nt	nt
Cc1cccc(/C=N/n2c(-c3cc(-c4ccccc4)n[nH]3)n[nH]c2=S)c1	14%	?	16µM*	0%	-3
CCC1(CC)NC(=O)N(CC(=O)Nc2cccc3ccccc23)C1=O	0%	-3%	-19%	9%	0
CSc1cccc(NC(=O)CN2C(=O)COc3ccc(Cl)cc32)c1	nt	21µM*	?	nt	nt
COc1ccc(NC(=O)C2CCN(c3nc(-c4ccc(OC)c(OC)c4)no3)CC2)cc1Cl	nt	?	4.1µM*	nt	nt
CCc1ccc2c(c1)C(NC(C)=O)C(=O)N2CCN1CCOCC1 (stereo unspecified)	1%	1%	17%	14%	24
CC1CCc2c(sc3nc(SCC(=O)NCc4ccco4)nc(N)c23)C1 (stereo unspecified)	?	13µM*	18µM*	?	-1
CC1CCCN(c2nc(-c3cccnc3)nc3scc(-c4ccccc4)c23)C1 (stereo unspecified)	-18%	18µM*	?	1%	-61*
Cn1c(=O)c(C(=O)COc2ccc(F)cc2Cl)c(N)n(Cc2ccccc2)c1=O	-4%	?	?	-22%	-15
NC(=S)N/N=C1/CCSc2ccc3ccccc3c21	?	2.6µM*	3.7µM*	26µM*	-95*
COC(=O)c1sccc1NC(=O)c1cc2c(s1)CCCC2	-11%	10µM*	-19%	-9%	11
Cc1ccc(-c2nnc(Nc3ccc4c(c3)OCO4)c3ccccc23)cc1S(N)(=O)=O	-27%	?	?	-27%	-17
O=S(=O)(NCc1ccc(F)cc1)c1ccccc1Br	17%	?	?	?	-6
CCN(CC)C(=O)C1=C(C)N(Cc2ccccc2)C(=O)C(CC(=O)NC2CC2)C1 (stereo unspecified)	18%	?	?	4%	-25
Cc1cc(C(=O)NCC2COc3ccccc3O2)c2ccccc2n1 (stereo unspecified)	0%	?	?	0%	-70*
O=C(c1cc(-c2ccc(O)cc2)on1)N1CCN(c2ccccc2)CC1	-5%	?	18µM*!	-20%	-54*
CCOC(=O)C1CCCN(c2nc3ccccc3nc2C(C#N)C(=O)OCC)C1 (stereo unspecified)	-28%	23µM*	?	?	-29
Cc1cc(C)c(NC(=O)c2cn3c4c(c(N5CCN(C)CC5)c(F)cc4c2=O)OCC3C)c(C)c1 (stereo unspecified)	5%	?	18µM*	2%	-7
SMILES	HT1080 IDH1KD tx	TDP1 cell noCPT	TDP1 cell CPT	HT1080NT lethal	IL-1B inflam inh
CCOC(=O)c1c(-c2ccc(OC)c(OC)c2)csc1NC(=O)C1CCCO1 (stereo unspecified)	-5%	?	?	-20%	-67*
O=C1CCc2cc(S(=O)(=O)NC(Cc3ccccc3)C(=O)N3CCN(c4ccccn4)CC3)ccc2N1 (stereo unspecified)	-5%	-8%	-20%	0%	-12
Cc1c(C(=O)Nc2cccc(C(F)(F)F)c2)oc2ccc(S(=O)(=O)N3CCC4(CC3)OCCO4)cc12	nt	9.2µM*	15µM*	nt	nt
CN(CC(=O)Nc1n[nH]c(=S)s1)S(=O)(=O)c1cccc2cccnc12	1%	5%	0%	0%	20
O=c1[nH]c2ccc(Cl)cc2c(=O)n1Cc1ccco1	0%	?	-11%	5%	15
O=C(COc1ccc(F)cc1Br)Nc1ccccc1N1CCOCC1	-17%	?	?	0%	3
O=C(NCC(=O)N1CCN(S(=O)(=O)c2ccccc2F)CC1)c1ccc(Br)o1	0%	-3%	-15%	0%	13
CC(C)Sc1nc2c(c(=O)[nH]c(=O)n2C)n1Cc1ccc(Cl)cc1	-20%	26µM*	?	-23%	-7
CCOc1ncccc1C(=O)N(CC)CC(=O)NCc1ccc(Cl)cc1	-1%	-4%	2%	13%	16
COC(=O)CC(=O)CSc1nc2cc(C(=O)NC(C)C)ccc2c(=O)n1CCc1ccccc1	nt	23µM*	?	nt	nt
COc1ccc2[nH]cc(CCNc3cc(-c4ccccc4OC)ncn3)c2c1	nt	?	16µM*	nt	nt
Cc1cc(C)cc(OCC(=O)N(Cc2ccco2)Cc2ccccc2Cl)c1	nt	21µM*	21µM*	nt	nt
O=C(COC(=O)c1ccccn1)Nc1ccc(S(=O)(=O)N2CCOCC2)cc1	1%	-7%	-4%	8%	-3
COc1ccc(CNC(=O)[C@H](C)N2C(=O)N3CCc4c([nH]c5ccc(OC)cc45)[C@@]3(C)C2=O)cc1	-3%	?	?	-16%	7
CCC(C)(C)NC(=O)C(c1ccc(C)o1)N(Cc1cccs1)C(=O)Cn1nnc2ccccc21 (stereo unspecified)	?	?	?	?	-8
OC(c1cccc(Cl)c1)c1nc(-c2ccccc2)cs1 (stereo unspecified)	-21%	-19%	?	?	?
OCCCNCc1ccc(N(c2ccccc2)c2ccccc2)cc1	16µM*	21µM*	16µM*	?	-94*
Cc1ccc(C)c(Cn2nnc3c(=O)[nH]c(C4CCN(S(=O)(=O)c5ccc(S(=O)(=O)NC6CC6)cc5)CC4)nc32)c1	?	18µM*	?	?	-54*
O=C(O)COc1ccc(CCNS(=O)(=O)c2ccccc2)s1	nt	-14%	3%	nt	nt
